HT1080 IDH1KD tx: kills HT-1080 cells with IDH1 knockdown; Potency, µM (titrated, usually from 46.1 µM), for the others: at the top dose activity, negative = toxicity, hits mostly cytotoxic; 360,000 tested, 2% active; AID 686971; HT-1080 IDH1 knockdown viability, ATP luminescence, 48 h;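 further: potency means the concentration at half of the fitted maximal effect; 0% = DMSO wells and -100% = cell-free medium wells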
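Cytotoxicity counter-line: IDH1KD HT-1080, 48 h, CellTiter-Glo. Curves classed by r2, magnitude and activity.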
IL-1B inflam inh: blocks inflammasome-driven IL-1 beta release; THP-1 LPS/ATP IL-1B secretion, AlphaLISA, 16 h; hits give low values; activity change, % at 57.5 µM; 360,000 tested, 4.7% active; AID 743279; in the data active means activity change below about -50%; inconclusive means mostly about -30% to -49%
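THP-1 cells pretreated 1 hr with compounds (up to 57.5 uM final), then stimulated with LPS (250 ng/mL final) plus ATP (1.25 mM final); secreted IL-1B measured by AlphaLISA after 16 hr, decreased signal indicating inhibition.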
KB-3-1 tox: KB-3-1 parental cell cytotoxicity | KB-3-1 viability, CellTiter-Glo ATP luminescence, 72 h | Potency, µM (top dose mostly 46.1 µM), usual class: cytotoxic | 400,000 tested, 1.4% active; further: potency means the concentration at half of the fitted maximal effect; nearly all actives have a fitted effect of over 60% in size
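Luminescent ATP read-out (CellTiter-Glo) measures survival of drug-naive KB-3-1 cells after 72 h compound exposure at 37 °C. Titration series was screened from lowest to highest concentration, with DMSO vehicle plates as background controls.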
HT1080-NT tox: kills 2HG-producing HT-1080-NT fibrosarcoma cells; HT-1080-NT fibrosarcoma viability, CellTiter-Glo ATP luminescence, 48 h; Potency, µM (highest dose often 46.1 µM), inactives show top-dose activity, negative = less viability, usual class: cytotoxic; 360,000 tested, 1.6% active; AID 686970;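 further: NT is the 2HG producing partner of a matched IDH1 knockdown line; potency means the concentration at half of the fitted maximal effect; 0% = DMSO-treated cells and -100% = media-only wells without cells; nearly all actives have a fitted effect of over 55% in size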
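Viability by CellTiter-Glo luminescence after 48 h compound exposure at 37C of HT-1080-NT cells (750/well, RPMI, 5% FBS). % activity scaled between DMSO wells and medium-only wells, then curve-fitted and categorized by curve class.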
KB-V1 MDR tox: KB-V1 MDR subline cytotoxicity. KB-V1 MDR cells viability, CellTiter-Glo, 72 h. Potency, µM (top dose mostly 46.1 µM), most hits filed as cytotoxic. 400,000 tested, 3.4% active; further: potency means the concentration at half of the fitted maximal effect; nearly all actives have a fitted effect of over 60% in size
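Cytotoxicity via CellTiter-Glo luminescence after 72 h compound exposure at 37 degrees C. Cells: drug-selected KB-V1 line, DMEM phenol-red free plus 10% FBS. Compounds tested at multiple concentrations; normalized data fitted to concentration-effect curves.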
* = called active by the depositor. This is a sample that favours compounds with a hit; in the whole collection about 8.8% have one here. Unless noted, the call rests on the fitted dose curve; in most records, active means well fitted curve in the direction sought with a large enough effect; inconclusive means small, poorly fitted or top-dose-only effect, or another doubt; inactive means no such curve, though single readings can be large; an effect the other way counts as inactive or inconclusive. Unless noted, on the % scale 0 is the no-effect control and ±100 the full control effect.

Cc1c(Cl)cccc1NC(=O)CN1C(=O)C(C)N=C(c2ccccc2)c2ccccc21 (stereo not drawn) was read as KB-3-1 tox inactive and KB-V1 MDR tox inactive.
`O=C(c1cccs1)c1cn(Cc2ccccc2Cl)c2ccccc12` gave HT1080 IDH1KD tx -18%, IL-1B inflam inh inconclusive, KB-3-1 tox inactive, HT1080-NT tox -15% and KB-V1 MDR tox 7.3µM*.
`CC1CCN(C(CC(=O)c2ccccc2)C(=O)c2ccccc2)CC1` (stereo not drawn) gave HT1080 IDH1KD tx inconclusive, IL-1B inflam inh -67*, KB-3-1 tox inactive, HT1080-NT tox -12% and KB-V1 MDR tox inactive.
Screening O=[N+]([O-])c1ccc(O)c([N+](=O)[O-])c1 returned HT1080 IDH1KD tx -24%, IL-1B inflam inh 43, KB-3-1 tox inactive, HT1080-NT tox -19% and KB-V1 MDR tox inconclusive.
`CN(C)C(=O)Oc1ccc(Br)cc1C(=O)Nc1ccc(F)c(Cl)c1` gave HT1080 IDH1KD tx inconclusive, IL-1B inflam inh -59*, KB-3-1 tox inconclusive, HT1080-NT tox inconclusive and KB-V1 MDR tox inactive.
`CSCCC(c1nnnn1-c1c(C)cccc1C)N1CCC2(CC1)C(=O)NCN2c1ccccc1` (stereo not drawn) gave HT1080 IDH1KD tx inconclusive, IL-1B inflam inh inconclusive, KB-3-1 tox inconclusive, HT1080-NT tox inconclusive and KB-V1 MDR tox inactive.
Screening CCS(=O)(=O)N1CCCC(C(=O)N2CCC3(CC2)OCCO3)C1 (stereo not drawn) returned HT1080 IDH1KD tx 12%, IL-1B inflam inh 13, KB-3-1 tox inactive, HT1080-NT tox 25% and KB-V1 MDR tox inactive.
For COCCNC(=O)CN1C(=O)C(C)N=C(c2ccccc2)c2cc(Cl)ccc21 (stereo not drawn) the results were HT1080 IDH1KD tx -4%, IL-1B inflam inh -1, KB-3-1 tox inactive, HT1080-NT tox -1% and KB-V1 MDR tox inactive.
Cc1nn(Cc2ccccc2)c(C)c1C(=O)OCC(=O)Nc1ccccc1SCC#N was read as HT1080 IDH1KD tx -11%, IL-1B inflam inh 10, KB-3-1 tox inactive, HT1080-NT tox -4% and KB-V1 MDR tox 7.3µM*.
`Oc1ccc(Br)cc1CN1CCN(c2ccccc2)CC1` gave HT1080 IDH1KD tx inconclusive, IL-1B inflam inh -3, KB-3-1 tox inactive, HT1080-NT tox 10% and KB-V1 MDR tox 16µM*.
OCC1OC(O)CC(O)C1O (stereo not drawn) was read as HT1080 IDH1KD tx 14%, IL-1B inflam inh 8, KB-3-1 tox inactive, HT1080-NT tox 16% and KB-V1 MDR tox inactive.
Screening COc1ccc(OCC(=O)N2CCN(CCc3ccccn3)CC2)cc1 returned KB-3-1 tox inactive and KB-V1 MDR tox inactive.
c1ccc2c(CN3CCCCC3)c[nH]c2c1 was read as HT1080 IDH1KD tx -4%, IL-1B inflam inh 0, KB-3-1 tox inactive, HT1080-NT tox -1% and KB-V1 MDR tox inactive.
Screening Brc1ccc(Oc2cc(Br)c(Br)cc2Br)c(Br)c1 returned HT1080 IDH1KD tx -3%, IL-1B inflam inh 36, KB-3-1 tox inactive, HT1080-NT tox inconclusive and KB-V1 MDR tox inactive.
Screening Cc1cc([N+](=O)[O-])c2ccccc2[n+]1[O-] returned HT1080 IDH1KD tx 8.2µM*, IL-1B inflam inh -99*, KB-3-1 tox 0.92µM*, HT1080-NT tox 6.5µM* and KB-V1 MDR tox 0.52µM*.
`CC(=O)OC1CC[C@@]2(C)C(=CC(=O)C3C4CCC(OC(C)=O)[C@@]4(C)CCC32)C1` (stereo partly drawn) gave HT1080 IDH1KD tx 10%, IL-1B inflam inh 6, KB-3-1 tox inactive, HT1080-NT tox 17% and KB-V1 MDR tox inactive.
N#Cc1ccc2nc(-c3ccc(CN4CCC(n5c(=O)[nH]c6ccccc65)CC4)cc3)c(-c3ccccc3)nc2c1 was read as HT1080 IDH1KD tx inconclusive, IL-1B inflam inh -66*, KB-3-1 tox inconclusive, HT1080-NT tox inconclusive and KB-V1 MDR tox inconclusive.
`Cc1nn(Cc2cccc(C(=O)NC(C)c3ccc(C(C)(C)C)cc3)c2)c(C)c1[N+](=O)[O-]` (stereo not drawn) gave HT1080 IDH1KD tx inconclusive, IL-1B inflam inh -8, KB-3-1 tox inconclusive, HT1080-NT tox -19% and KB-V1 MDR tox 6.5µM*.
Screening CC(Cc1ccccc1)NCc1ccccc1O (stereo not drawn) returned HT1080 IDH1KD tx -4%, IL-1B inflam inh 0, KB-3-1 tox inactive, HT1080-NT tox 5% and KB-V1 MDR tox inactive.
Screening CC(=O)N(C)C1=Nc2ccc(Cl)cc2C(c2ccccc2)=[N+]([O-])C1 returned HT1080 IDH1KD tx 1%, IL-1B inflam inh -24, KB-3-1 tox inactive, HT1080-NT tox 12% and KB-V1 MDR tox inactive.
CC1CCCC(NC(=O)CNC(=S)N2CC3CC(C2)c2cccc(=O)n2C3)C1C (stereo not drawn) was read as HT1080 IDH1KD tx 14%, IL-1B inflam inh 5, KB-3-1 tox inactive, HT1080-NT tox 6% and KB-V1 MDR tox inactive.
Screening CCOC(=O)C1(c2ccccc2)CCN(CCC(=O)Nc2cccc(Br)c2)CC1 returned HT1080 IDH1KD tx 23µM*, IL-1B inflam inh -101*, KB-3-1 tox inconclusive, HT1080-NT tox 18µM* and KB-V1 MDR tox inconclusive.
Screening O=S(=O)(c1ccc(Nc2ccc(-c3ccc4c(c3)OCCO4)nn2)cc1)N1CCCC1 returned HT1080 IDH1KD tx inconclusive, IL-1B inflam inh 0, KB-3-1 tox inactive, HT1080-NT tox 16µM* and KB-V1 MDR tox inconclusive.
Screening C=Cc1ccc(Cn2c(C)c(CNCCc3cc(OC)ccc3OC)c(C(=O)O)c2C)cc1 returned KB-3-1 tox inactive and KB-V1 MDR tox inactive.
CCOC(=O)[C@]12Cc3cc(C)ccc3[C@H]1N(C1CCCCC1)C(=O)c1ccccc12 was read as HT1080 IDH1KD tx 3.7µM*, IL-1B inflam inh -111*, KB-3-1 tox 1.6µM*, HT1080-NT tox 3.7µM* and KB-V1 MDR tox 2.6µM*.
For CC(=O)c1cn(Cc2ccc(F)cc2)c2ccccc12 the results were HT1080 IDH1KD tx -16%, IL-1B inflam inh 30, KB-3-1 tox inactive, HT1080-NT tox -5% and KB-V1 MDR tox inconclusive.
O=C(NC1C=CS(=O)(=O)C1)c1sc2ccccc2c1Cl (stereo not drawn) was read as HT1080 IDH1KD tx 11µM*, IL-1B inflam inh -97*, KB-3-1 tox inactive, HT1080-NT tox 16µM* and KB-V1 MDR tox inconclusive.
For O=C1CC(N2CCC(n3c(=O)[nH]c4ccccc43)CC2)C(=O)N1c1ccc(F)cc1 (stereo not drawn) the results were HT1080 IDH1KD tx 10%, IL-1B inflam inh -15, KB-3-1 tox inactive, HT1080-NT tox 9% and KB-V1 MDR tox inactive.
For CCOC(=O)c1ccc(NC(=O)Nc2ccc3c(c2)OCCO3)cc1 the results were HT1080 IDH1KD tx inconclusive, IL-1B inflam inh inconclusive, KB-3-1 tox inconclusive, HT1080-NT tox inconclusive and KB-V1 MDR tox 15µM*.

Bioassay records deposited in PubChem BioAssay by National Center for Advancing Translational Sciences (NCATS).
